Each structure is given as a SMILES string. Records with an inconclusive call do not appear. The source made the active and inactive calls. Calls come from the whole dose curve; as a rule, active = well fitted inhibition curve with a large enough effect; inconclusive = small, poorly fitted or top-dose-only effect; inactive = flat fitted curve, though single readings scatter. Square brackets hold non-standard residues; d marks the D form. Peptide text beside a SMILES is read from it. Dolaproine = CO[C@@H]([C@@H]1CCCN1)[C@@H](C)C(=O)O; Dil = CC[C@H](C)[C@H](NC)[C@@H](CC(=O)O)OC; NMeV = CN[C@H](C(=O)O)C(C)C

The test in a line: Identification of antibody-drug conjugate (ADC) payloads which are substrates of ATP-binding cassette drug efflux transporters: ABCG2-H460-MX20 cell line with Ko143. Conditions: H460-MX20 (ABCG2) + Ko143, CellTiter-Glo viability, 48 h; series mostly up to 28.7 µM. From the text:
Antibody-drug conjugates (ADCs) feature an antibody recognizing a specific protein joined to a potent toxic payload. Numerous antibody-drug conjugates have received FDA approval; however, clinical resistance arises. Resistance mechanisms include decreased expression or mutation of the antibody target, impaired payload release, or increased expression of ATP-binding cassette (ABC) efflux transporters associated with multidrug resistance. We therefore sought to characterize the interaction of ABC multidrug transporters with ADC payloads. We performed a high-throughput screen with 27 common ADC payloads using cells lines expressing ABC transporters P-glycoprotein (P-gp, encoded by ABCB1) or ABCG2 (encoded by ABCG2). Confirmatory assays were also performed using cells transfected to express P-gp, ABCG2, or MRP1 (encoded by ABCC1). Several commonly used ADC payloads were substrates of P-gp, including calicheamicin gamma1, monomethyl auristatin E, DM1, and DM4. All the pyrrolobenzodiazepines tested - SJG136, SGD-1882, SG2057, and SG3199 - were substrates of P-gp, ABCG2, and MRP1. […] These findings highlight the risk of transporter-mediated resistance with certain ADC payloads and underscore the importance of selecting payloads that evade ABC transporter recognition in future ADC development.
HEK-293 cells were transfected with empty vector (pcDNA) or vector containing the human ABCB1 (MDR-19), ABCG2 (R-5), or ABCC1 gene (MRP1) and were maintained in EMEM with 2 mg/mL G418 added to maintain transporter expression. The HeLa derivative KB-3-1 and the P-gp overexpressing KB-8-5-11 subline were maintained in DMEM; KB-8-5-11 additionally received 100 ng/mL colchicine. H460 parental cells were obtained from the Division of Cancer Treatment and Diagnosis Tumor Repository, National Cancer Institute at Frederick, MD and were cultured in RPMI. The ABCG2 expressing subline H460 MX20 was generated by selecting H460 cells in 20 nM mitoxantrone. Media in all cases was supplemented with 10% FBS and 1% penicillin-streptomycin. We explored 27 common ADC payloads, in two orthogonal, paired cell line sets-a drug selected and transfected set for each transporter--to identify substrates of the ABC transporters P-gp and ABCG2. Compounds were sourced from Levena Biopharma (San Diego, CA), Selleck Chem (Houston, TX), ChemieTek (Indianapolis, IN), or Microsource Discovery Systems (Gaylordsville, CT). Screening was performed as previously described. Briefly, cells were plated at a density of 500 cells/well in 1536 well plates with compounds added using a 1536-head pin tool (Kalypsys, San Diego CA). Cells were incubated with cytotoxic drugs and processed with CellTiter Glo reagent (Promega, Madison, WI) to determine viability after 48 hours. P-gp substrates were identified by comparing compound activity between paired sets of low-expressing (sensitive) and over-expressing (resistant) cell lines.
(In general: Cellular ATP, detected with luciferase, serves as a proxy for viable cell number.)
Take `CCN(C(C)=O)[C@H]1CO[C@@H](O[C@H]2[C@H](O[C@H]3C#C/C=C\C#C[C@]4(O)CC(=O)C(NC(=O)OC)=C3/C4=C\CSSSC)O[C@H](C)[C@@H](NO[C@H]3C[C@H](O)[C@H](SC(=O)c4c(C)c(I)c(O[C@@H]5O[C@@H](C)[C@H](O)[C@@H](OC)[C@H]5O)c(OC)c4OC)[C@@H](C)O3)[C@@H]2O)C[C@@H]1OC`: the Potency was 13.4 nM (active). As for `COc1cccc2c1C(=O)c1c(O)c3c(c(O)c1C2=O)C[C@@](O)(C(=O)CO)C[C@@H]3O[C@H]1C[C@H]2[C@H](O[C@@H]3[C@@H](OC)OCCN32)[C@H](C)O1`, the figure is 0.2 nM (active); as for `COc1cccc2c1C(=O)c1c(O)c3c(c(O)c1C2=O)C[C@@](O)(C(=O)CO)C[C@@H]3O[C@H]1C[C@H](N)[C@H](O)[C@H](C)O1`, 598 nM (active); as for `COC(=O)c1cc2c3c(cc(O)c2[nH]1)N(C(=O)c1cc2cc(OC)c(OC)c(OC)c2[nH]1)CC3CCl` (stereo not given), 0.8 nM (active). Then `CC[C@H](C)[C@@H]([C@@H](CC(=O)N1CCC[C@H]1[C@H](OC)[C@@H](C)C(=O)N[C@@H](Cc1ccccc1)C(=O)O)OC)N(C)C(=O)[C@@H](NC(=O)[C@@H](NC)C(C)C)C(C)C` (H-[NMeV]V[Dil][Dolaproine]F-OH), with 15000 nM (active); and `CC[C@H](C)[C@@H]([C@H](N)CC(=O)N1CCC[C@H]1[C@H](OC)[C@@H](C)C(=O)N[C@@H](Cc1ccccc1)c1nccs1)N(C)C(=O)[C@@H](NC(=O)[C@@H](NC)C(C)C)C(C)C`, with “inactive”. As for `CCc1c2c(nc3ccc(O)cc13)-c1cc3c(c(=O)n1C2)COC(=O)[C@]3(O)CC`, the figure is 150 nM (active). Turning to `CCN[C@H]1CO[C@@H](O[C@H]2[C@H](O[C@H]3C#C/C=C\C#C[C@]4(O)CC(=O)C(NC(=O)OC)=C3/C4=C\CSSSC)O[C@H](C)[C@@H](NO[C@H]3C[C@H](O)[C@H](SC(=O)c4c(C)c(I)c(O[C@@H]5O[C@@H](C)[C@H](O)[C@@H](OC)[C@H]5O)c(OC)c4OC)[C@@H](C)O3)[C@@H]2O)C[C@@H]1OC`, the Potency is 3.8 nM (active).

In the case of `CN(C)CCOc1ccc2[nH]c(C(=O)N3C[C@@H](CCl)c4c3cc(O)c3ccccc43)cc2c1`, the Potency is 0.5 nM (active). Take `CC(C)(C)OC(=O)Nc1ccc2[nH]c(C(=O)N3C[C@@H](CCl)c4c3cc(O)c3ccccc43)cc2c1`: the Potency was 6.7 nM (active).

Values taken from PubChem BioAssay AID2061319 (National Center for Advancing Translational Sciences (NCATS), 2025).
